{"source": "ChEMBL document CHEMBL3988442", "about": "“University of Dundee, Small-Polar-MMV Screening Library” (2021)", "note": "Hit rate of the full screen: of about 48,000 compounds, about 13,000 (27%) showed an effect of 50% or more. The list shows a part of the results."}
{"system": "Wolbachia pipientis", "experiment": "Anti-Wolbachia Cell-Based Screen", "format": "functional", "design": "scale not given: in the data most compounds retested in dose-response had high values", "details": "5 µM", "units": {"Percent Effect": "%"}}
{"smiles": "O=C(O)C(F)(F)F.O=C(O)C(F)(F)F.c1cc(CN2C[C@@H]3OCCN(CC4CC4)[C@@H]3C2)n[nH]1", "Percent Effect": 105.8}
{"smiles": "O=C(COc1ccccc1N1CCCC1)N1CCN[C@H]2CS(=O)(=O)C[C@H]21", "Percent Effect": -3.795}
{"smiles": "COc1ccc(OCCN(C)CCCn2cnc3c(N)ncnc32)cc1", "Percent Effect": 102.2}
{"smiles": "N#Cc1cccc(NC(=O)N[C@H](CO)Cc2ccc(O)cc2)c1", "Percent Effect": -17.39}
{"smiles": "COc1ccc(-c2cn(CCSc3ncn[nH]3)nn2)cn1", "Percent Effect": 4.594}
{"smiles": "CN(Cc1cccs1)C(=O)c1ccc(=O)n(C)c1", "Percent Effect": 1.128}
{"smiles": "CCS(=O)(=O)N1CCN(CCn2cccn2)c2nc(C)ccc2C1.O=C(O)C(F)(F)F", "Percent Effect": 99.61}
{"smiles": "O=C(C1CC=CC1)N1CC[C@H]2[C@@H]1CCC(=O)N2c1ccccc1", "Percent Effect": -0.4954}
{"smiles": "CNC(=O)[C@H]1C[C@@H]2CN(C(=O)c3cscn3)C[C@@H]2N1S(C)(=O)=O", "Percent Effect": -14.13}
{"smiles": "CC(C)C1=NOC(c2nc(Cc3ccccc3)no2)C1", "note": "(stereo not drawn)", "Percent Effect": -12.61}
{"smiles": "O=C(NCCNC(=O)C1Cc2cc(F)ccc2O1)C1CCCCC1", "note": "(stereo not drawn)", "Percent Effect": 14.96}
{"smiles": "COc1cc(N2C[C@@H]3COC[C@]3(C(=O)NC3CC(F)(F)C3)C2)ncn1.O=C(O)C(F)(F)F", "Percent Effect": 12.94}
{"smiles": "CN1CCN(c2ccc(NCc3ccsc3)cn2)CC1", "Percent Effect": -12.65}
{"smiles": "CCn1ncnc1CN(C/C=C/c1ccccc1)CCOC", "Percent Effect": 8.107}
{"smiles": "COc1cccc2c1OCC(CNC(=O)CCCN1CCOCC1)C2", "note": "(stereo not drawn)", "Percent Effect": 2.111}
{"smiles": "COCC(=O)N1C[C@H]2CCC[C@@]2(COC)C1", "Percent Effect": 91.12}
{"smiles": "Cn1ccc(CN2CCC(NC(=O)NC3CCCCC3)CC2)cc1=O", "Percent Effect": -14.97}
{"smiles": "CN1CCC(c2n[nH]c(=O)n2CC2CCCCC2)CC1", "Percent Effect": 16.1}
{"smiles": "CN(C)C(=O)CN1C(=O)CCC12CCN(Cc1ccsc1)CC2.O=C(O)C(F)(F)F", "Percent Effect": 105.6}
{"smiles": "Cc1csc(CNC(=O)NC2CCN(c3ncccn3)CC2)n1", "Percent Effect": 3.023}
{"smiles": "Cc1cccc(OCCNC(=O)C(C)S(=O)(=O)c2ccccn2)c1", "note": "(stereo not drawn)", "Percent Effect": 5.338}
{"smiles": "Cc1noc(C(C)N2CCN(Cc3noc(C4CC4)n3)CC2)n1", "note": "(stereo not drawn)", "Percent Effect": 1.427}
{"smiles": "CCc1nc(C)c(CN2CCN(c3ncnc4c(C)csc34)CC2)[nH]1", "Percent Effect": 6.188}
{"smiles": "CC(C)N1CCCC2(CCN(Cc3noc(C4CCCC4)n3)C2)C1=O", "note": "(stereo not drawn)", "Percent Effect": 17.18}
{"smiles": "CCn1cnnc1CCNC(=O)CCNC(=O)c1ccccc1F", "Percent Effect": 3.625}
{"smiles": "Cc1ccc(C(=O)N2C[C@H]3CCC[C@@]3(COCc3cccnc3)C2)s1", "Percent Effect": -11.48}
{"smiles": "Cc1cc(NCc2cn(C)nc2-c2cccnc2)n(C)n1", "Percent Effect": 80.93}
{"smiles": "CCSCCn1cc(-c2ncc[nH]2)nn1", "Percent Effect": 7.304}
{"smiles": "O=C(Cc1ccc(Br)s1)NCC(=O)Nc1cn[nH]c1", "Percent Effect": -7.073}
{"smiles": "CC(=O)N1CCC(C)(c2cc[nH]n2)CC1", "Percent Effect": 158.8}
{"smiles": "CCCN(CCC)C(=O)c1cc(CN2CCC(O)CC2)on1", "Percent Effect": -23.18}
{"smiles": "CCNc1ncc(C(=O)NC(CCN(C)C)c2ccccc2)cn1", "note": "(stereo not drawn)", "Percent Effect": 13.66}
{"smiles": "Fc1ccc(CN2CCCC2Cn2cncn2)c2ncccc12", "note": "(stereo not drawn)", "Percent Effect": 11.89}
{"smiles": "Cc1cnn(CC2CCCN2CC(=O)N(C)Cc2ccc(C)o2)c1", "note": "(stereo not drawn)", "Percent Effect": 15.94}
{"smiles": "CCc1nccn1-c1cccc(C2CCCN2S(=O)(=O)N(C)C)n1", "note": "(stereo not drawn)", "Percent Effect": 103.4}
{"smiles": "CC(c1ncc(-c2ccccc2)o1)N1CCN(C(=O)C(C)(C)C)CC1", "note": "(stereo not drawn)", "Percent Effect": 102.5}
{"smiles": "NC(=O)C1CCN(CCCNC(=O)Nc2nccs2)CC1", "Percent Effect": 104.9}
{"smiles": "OCCNc1nccc(-c2cn3nccc3nc2C2CCCCC2)n1", "Percent Effect": 109.1}
{"smiles": "CNC(=O)C1(CCCc2ccncc2)CCCN1", "note": "(stereo not drawn)", "Percent Effect": -10.96}
{"smiles": "COc1ccccc1OCCC(=O)N1CCCC1Cn1cccn1", "note": "(stereo not drawn)", "Percent Effect": 114.3}
{"smiles": "Cc1nc(CNCC2CN(C3CC3)CCO2)cs1", "note": "(stereo not drawn)", "Percent Effect": 87.5}
{"smiles": "CC(C)N[C@@H]1CO[C@H](CNC(=O)Nc2ccccc2)[C@H]1O", "Percent Effect": -15.53}
{"smiles": "CC(C#N)CNC(=O)Nc1ccc(Br)cc1", "note": "(stereo not drawn)", "Percent Effect": -11.38}
{"smiles": "Cc1noc(C)c1CN(C)Cc1csc(-c2ncccn2)n1", "Percent Effect": 0.1209}
{"smiles": "CNS(=O)(=O)c1ccc(CCC(=O)NCc2cccc(OC)c2)cc1", "Percent Effect": 110.9}
{"smiles": "Cc1cnc(CNC(=O)CC2CCc3ccccc32)cn1", "note": "(stereo not drawn)", "Percent Effect": 1.8}
{"smiles": "CN(C)c1ncc(I)c(C2CCCCN2S(C)(=O)=O)n1", "note": "(stereo not drawn)", "Percent Effect": 26.22}
{"smiles": "Cc1ccc(-n2cc(CN3CCOCC3)c(-c3cccc(C)c3)n2)cc1", "Percent Effect": 0.1947}
{"smiles": "CN(C)C1CCCN(C(=O)NCCNC(=O)C2CCCC2)C1", "note": "(stereo not drawn)", "Percent Effect": 2.147}
{"smiles": "CC(C)c1noc(Cn2ncc3ccccc3c2=O)n1", "Percent Effect": -9.946}
{"smiles": "Cc1oc(-c2cccs2)nc1C(=O)N1CCCC1Cn1cccn1", "note": "(stereo not drawn)", "Percent Effect": 103.5}
{"smiles": "CCOc1cc(C(=O)N2CCCC(c3noc(C)n3)C2)ccc1OC", "note": "(stereo not drawn)", "Percent Effect": 123.2}
{"smiles": "O=C(O)C(c1ccc2c(c1)OCO2)N1CCCCCC1", "note": "(stereo not drawn)", "Percent Effect": 23.77}
{"smiles": "O=C(CCCc1ccccn1)N1CCSC2(CCCCC2)C1", "Percent Effect": -12.36}
{"smiles": "CCOC(C)c1nc(CN2CCC(CNC(C)=O)CC2)cs1", "note": "(stereo not drawn)", "Percent Effect": -3.059}
{"smiles": "Cc1ccc(CC(=O)N2CCC(c3nnc4n3CCC4)CC2)cc1", "Percent Effect": -4.36}
{"smiles": "CCc1nnc(CN2CCC(C3CCCCCN3C(C)=O)CC2)o1.Cl", "note": "(stereo not drawn)", "Percent Effect": 2.52}
{"smiles": "O=C(O)C(F)(F)F.O=C(O)C(F)(F)F.OCCN1CC2(CCN(CC3CC3)CC2)c2ccccc21", "Percent Effect": -29.18}
{"smiles": "O=C(Cc1cccnc1)N1CCCC(c2cc(C(F)(F)F)[nH]n2)C1", "note": "(stereo not drawn)", "Percent Effect": -6.416}
{"smiles": "Cc1ccc(CN2CC[C@@H](N3CCOCC3)[C@@H]2Cc2cccnc2)o1.O=C(O)C(F)(F)F.O=C(O)C(F)(F)F.O=C(O)C(F)(F)F", "Percent Effect": -6.789}
{"smiles": "Cc1cc(NC(=O)Cn2cnc(-c3cccs3)cc2=O)sn1", "Percent Effect": 24.65}
{"smiles": "CC(=O)N1CCN(Cc2ccc(Cl)c(F)c2)CC(O)C1", "note": "(stereo not drawn)", "Percent Effect": 3.004}
{"smiles": "CN(C)CCOCc1nnc2n1CCN(Cc1ccc(F)cc1)CC2.O=C(O)C(F)(F)F.O=C(O)C(F)(F)F", "Percent Effect": 109.9}
{"smiles": "O=C(NCC1(c2ccc(F)cc2)CC1)N1CCC2(CCOC2)C1", "note": "(stereo not drawn)", "Percent Effect": -4.934}
{"smiles": "O=C1NC2(CCN(CCc3ccccc3)CC2)CC1c1ccccc1", "note": "(stereo not drawn)", "Percent Effect": -3.919}
{"smiles": "CNCCCNc1nc(C2CCCC2)nc2c1cnn2C", "Percent Effect": -5.607}
{"smiles": "O=C(O)c1ccccc1-n1cc(CN2CCOC(c3cc[nH]n3)C2)cn1", "note": "(stereo not drawn)", "Percent Effect": 92.78}
{"smiles": "Cc1cc(SC(C)(C)C)ccc1NC(=O)CNC(N)=O", "Percent Effect": -8.144}
{"smiles": "COCCOc1ccnc(-c2noc([C@@H]3CCCN3CC(C)C)n2)c1", "Percent Effect": -7.911}
{"smiles": "COc1ccccc1C1Cn2c(C)cnc2CN1Cc1c[nH]nc1C", "note": "(stereo not drawn)", "Percent Effect": 184.6}
{"smiles": "N#Cc1ccc(CNC(=O)NC2CCCN(c3ncccn3)C2)cc1", "note": "(stereo not drawn)", "Percent Effect": 10.08}
{"smiles": "Cc1cc(CSc2ccccn2)on1", "Percent Effect": -1.483}
{"smiles": "Cc1cc(N2CCC(C(=O)N(C)C)CC2)nc(-c2ccncc2)n1", "Percent Effect": 121.6}
{"smiles": "CC(C)Cc1nnc(SCC(=O)O)n1-c1ccc(F)cc1F", "Percent Effect": 1.309}
{"smiles": "CCOCCCn1c(NC(=O)c2cc(C)on2)nc2ccccc21", "Percent Effect": 95.91}
{"smiles": "CC(=O)c1cc(CN2CCCCC2c2nc3cc(F)ccc3[nH]2)cs1", "note": "(stereo not drawn)", "Percent Effect": -8.075}
{"smiles": "Cn1nc(C(=O)N2CCCC2)c2c1CN(CC1CCOCC1)C2", "Percent Effect": -10.68}
{"smiles": "CCS(=O)(=O)c1ncc(CN(C)CCc2ccccn2)n1CCOC", "Percent Effect": -7.108}
{"smiles": "O=c1ccc(-c2ccccc2F)nn1CN1CCCCCC1", "Percent Effect": 147.7}
{"smiles": "CCS(=O)(=O)N1CCC(n2nc(-c3cc(C)oc3C)ccc2=O)CC1", "Percent Effect": 128.2}
{"smiles": "Cc1cc(N2CCSCC2)ccc1NC(=O)N(CCO)C1CC1", "Percent Effect": -6.894}
{"smiles": "CN(Cc1cn2c(n1)CN(C(=O)C1CCOCC1)CC2)Cc1ccco1", "Percent Effect": -9.912}
{"smiles": "Cc1nc(NC(=O)CCN2C(=O)c3ccccc3NC2C(C)C)sc1C", "note": "(stereo not drawn)", "Percent Effect": 126.1}
{"smiles": "O=C(CCn1nnc2ccccc2c1=O)N(CC1CCOC1)C1CC1", "note": "(stereo not drawn)", "Percent Effect": -7.506}
{"smiles": "COCCN1CCc2ncnc(N(C)C)c2CC1", "Percent Effect": 110.9}
{"smiles": "CCS(=O)(=O)N1CCC2(CN(c3cc(OC)ncn3)C2)C1", "Percent Effect": -9.777}
{"smiles": "FC(F)(F)c1cccc(CN2CCOC[C@H](Oc3cccnc3)C2)c1", "Percent Effect": -1.353}
{"smiles": "O=C(c1ccccn1)N1CCCC(c2nccn2Cc2ccncc2)C1", "note": "(stereo not drawn)", "Percent Effect": -10.11}
{"smiles": "O=C(Cc1cccs1)N1CCc2nnc(COc3cncnc3)n2CC1", "Percent Effect": -9.187}
{"smiles": "Cn1cnnc1-c1cncc(NCc2cccc3c2OCO3)c1", "Percent Effect": -7.225}
{"smiles": "CC(Sc1nnc(C2CC2)n1CC(N)=O)c1ccc(F)c(Cl)c1", "note": "(stereo not drawn)", "Percent Effect": -2.548}
{"smiles": "O=C(c1ccc[nH]1)N1CCCC1c1nc(-c2ccccc2)n[nH]1", "note": "(stereo not drawn)", "Percent Effect": 3.184}
{"smiles": "Cc1noc([C@@H]2C[C@H](NC(=O)NC3CCCCC3)CN2C)n1", "Percent Effect": -10.92}
